# Bioassay records as filed in PubChem BioAssay.
# This excerpt belongs to a sample that is enriched for hits.
# ALOX12 inh: ALOX12 (human) lipoxygenase inhibition | P18054 | purified 12hLO, xylenol orange hydroperoxide absorbance | Potency, µM (doses to about 108 µM), for the others: top-dose activity change, negative = inhibition, actives largely listed as inhibitors | actives 1.1% (n = 580,000) | AID 1671190; further: potency means the concentration at half of the fitted maximal effect
# Target sequence (P18054 whole entry, looked up): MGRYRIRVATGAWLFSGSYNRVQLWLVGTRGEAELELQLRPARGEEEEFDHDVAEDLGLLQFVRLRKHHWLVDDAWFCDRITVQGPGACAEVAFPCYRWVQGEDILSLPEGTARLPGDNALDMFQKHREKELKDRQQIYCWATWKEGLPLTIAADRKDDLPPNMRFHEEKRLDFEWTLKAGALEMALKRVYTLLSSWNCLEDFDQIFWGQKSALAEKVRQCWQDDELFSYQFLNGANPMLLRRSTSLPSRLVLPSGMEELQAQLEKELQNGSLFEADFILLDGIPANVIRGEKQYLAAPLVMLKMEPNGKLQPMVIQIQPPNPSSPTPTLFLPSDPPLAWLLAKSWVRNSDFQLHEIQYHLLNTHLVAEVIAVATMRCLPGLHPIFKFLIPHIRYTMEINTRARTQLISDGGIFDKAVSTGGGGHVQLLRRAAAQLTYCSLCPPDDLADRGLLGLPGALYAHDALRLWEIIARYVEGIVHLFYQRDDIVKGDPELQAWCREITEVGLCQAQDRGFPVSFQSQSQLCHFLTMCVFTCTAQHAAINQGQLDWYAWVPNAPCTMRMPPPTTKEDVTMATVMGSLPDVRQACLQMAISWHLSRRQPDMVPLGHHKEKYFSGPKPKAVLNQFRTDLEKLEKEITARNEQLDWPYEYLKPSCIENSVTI
#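 Purified human 12hLO at 150 nM in 25 mM Hepes, 0.01% Triton X-100, pH 7.0, preincubated 15 min at room temperature with compound. Reaction started with 40 uM arachidonic acid, 30 min at room temperature. Hydroperoxide measured by Fe-xylenol orange, 573/405 nm absorbance ratio.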
# HT1080 IDH1KD tx: kills HT-1080 cells with IDH1 knockdown; HT-1080 IDH1 knockdown viability, ATP luminescence, 48 h; Potency, µM (titrated, usually from 46.1 µM), inactives show at the top dose activity, negative = toxicity, hits mostly cytotoxic; actives 2% (n = 360,000); AID 686971;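 further: potency means the concentration at half of the fitted maximal effect; 0% = DMSO wells and -100% = cell-free medium wells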
#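 HT-1080-IDH1KD cells (IDH1 knocked down), 750/well in RPMI with 5% FBS, treated with compound 48 h at 37 degrees C. Viability by CellTiter-Glo luminescence, normalised to DMSO and no-cell wells; concentration-response curves classed.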
# IL1B secr inh: inflammasome signaling inhibition, IL-1 beta readout | activity change, % at 57.5 µM | actives 4.7% (n = 360,000) | THP-1 LPS/ATP IL-1B secretion, AlphaLISA, 16 h; active compounds read low; in the data active means activity change below about -50%; inconclusive means mostly about -30% to -49%
#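 Secreted IL-1B measured by AlphaLISA bead assay after 16 h compound exposure of THP-1 cells; compounds (final up to 57.5 uM) added 1 h before LPS (250 ng/mL) and ATP (1.25 mM) stimulation; lower signal means less secretion.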
# TDP1 cell CPT: growth inhibition of DT40 Tdp1-/-;hTDP1 cells with camptothecin (screen for TDP1 inhibitors); chicken DT40 Tdp1-/-;hTDP1 cells + 20 nM CPT, ATP luminescence, 48 h; Potency, µM (highest dose often 46.2 µM), inactives show at the highest dose activity change, negative = growth inhibition, actives largely listed as inhibitors; actives 12% (n = 420,000); AID 686979; further: potency means the concentration at half of the fitted maximal effect; nearly all actives have a fitted effect of over 55% in size
#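 Chicken DT40 Tdp1-/- cells complemented with human TDP1, 400 cells/well, exposed to compounds plus 20 nM camptothecin for at least 48 h at 37 C; viability read as ATP content by CellTiter-Glo luminescence.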
# TDP1 cell noCPT: qHTS for Inhibitors of human tyrosyl-DNA phosphodiesterase 1 (TDP1): qHTS in cells in absence of CPT | DT40 Tdp1-/- hTDP1 cells, no CPT, ATP luminescence, 48 h | Potency, µM (highest dose often 46.2 µM), inactives show at the top dose activity change, negative = growth inhibition, most hits filed as inhibitors | actives 15% (n = 420,000) | AID 686978, 2013; further: potency means the concentration at half of the fitted maximal effect; nearly all actives have a fitted effect of over 55% in size
#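 Camptothecin absent (DMSO only). Human TDP1-complemented DT40 knockout cells, 400 cells/well, 37 °C for minimum 48 hr; ATP measured via CellTiter-Glo, 30 min dark incubation, luminescence.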
# HT1080NT lethal: kills 2HG-producing HT-1080-NT fibrosarcoma cells | HT-1080-NT fibrosarcoma viability, CellTiter-Glo ATP luminescence, 48 h | Potency, µM (series often up to 46.1 µM), without a hit: top-dose activity, negative = less viability, hits mostly cytotoxic | actives 1.6% (n = 360,000);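 further: NT is the 2HG producing partner of a matched IDH1 knockdown line; potency means the concentration at half of the fitted maximal effect; 0% = DMSO-treated cells and -100% = media-only wells without cells; nearly all actives have a fitted effect of over 55% in size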
#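 Luminescent CellTiter-Glo readout after 48 hours of compound exposure at 37 degrees C defined viability of HT-1080-NT cells. Activity was normalized to DMSO wells and cell-free media wells; concentration-response curves were fitted and assigned curve classes.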
# An asterisk follows results filed as active; i = inactive; u = inconclusive; x = no result given; ! = a repeat was not active; [ ] = another dose, or the depositor's remark. Unless noted, the call rests on the fitted dose curve; in most records, active means well fitted curve in the direction sought with a large enough effect; inconclusive means small, poorly fitted or top-dose-only effect, or another doubt; inactive means no such curve, though single readings can be large; an effect the other way counts as inactive or inconclusive. Unless noted, on the % scale 0 is the no-effect control and ±100 the full control effect.
SMILES,ALOX12 inh,HT1080 IDH1KD tx,IL1B secr inh,TDP1 cell CPT,TDP1 cell noCPT,HT1080NT lethal
Cc1ccc(C2(O)C(=O)c3ccccc3C2=O)c(O)c1C,u,-29%,-11,u,u,-3%
CC(=O)c1ccc(N2CCN(C(=O)Nc3ccc(C(C)C)cc3)CC2)cc1,2%,u,-26,u,16µM*,u
CCCCCCCCCCCCCCCC[N+](C)(C)CC,u,16µM*,-1,1µM*,0.52µM*!,16µM*
O=C(c1ccc(-c2ccccc2)cc1)N1CCN(c2ccc3c(c2)C2CC3CCN2C(=O)OCc2ccccc2)CC1 (centres undefined),-16%,-6%,-8,u,u,2%
Cc1cccc(Nc2nc(C)nc3c2oc2ccccc23)c1,u,-2%,4,16µM*,u,-3%
CC(C)C(=O)Nc1nc2cc3c(cc2s1)OCO3,-2%,6%,19,5.2µM*,4.6µM*,6%
Cn1c(SCC(=O)c2ccc3c(c2)NC(=O)CO3)nnc1-c1ccncc1,-30%,x,x,x,x,x
COc1ccc(CNC(=O)c2ccc3nc(C)c(N(C)Cc4ccc(NC(C)=O)cc4)n3c2)cc1,0%,6%,-7,13µM*,16µM*,11%
CCOC(=O)c1[nH]cc(-c2ccccc2)c1N1CCOCC1,u,5%,-15,16µM*,29µM*,4%
CCc1ccc(NC(=O)CC2C(=O)N(c3cccc(C)c3)C(=O)N2Cc2ccco2)cc1 (centres undefined),u,x,x,16µM*,26µM*,x
COc1ccc2cc(C(=O)N(C)Cc3ccc(C(N)=O)cc3)[nH]c2c1,-8%,x,x,x,x,x
Cc1ccc(NS(=O)(=O)c2cccc(C(=O)NCC(c3ccc(F)cc3)N3CCOCC3)c2)cc1 (centres undefined),-20%,-27%,-51*,29µM*,16µM*,u
CCCn1nccc1S(=O)(=O)N[C@@H]1CCOC[C@H]1Oc1ccccn1,54%,x,x,x,x,x
O=C(c1ccc(CSc2nc3ccncc3n2Cc2cccc(F)c2)cc1)N1CCCCC1,-29%,x,x,u,21µM*,x
COc1cc(CC(=O)Nc2cccc(SC)c2)cc(OC)c1OC,4%,-29%,7,u,10µM*,-18%
CCn1c(=O)c2c(nc(-n3nc(C)c(C)c3C)n2C(C)C)n(C)c1=O,-10%,x,x,x,x,x
O=C(COC(=O)c1ccc(NS(=O)(=O)c2cccs2)cc1O)Nc1nc2ccccc2s1,-20%,0%,0,5%,-2%,0%
O=C(NCC(=O)N1CCN(C(c2ccccc2)c2ccccc2)CC1)c1ccccc1F,-12%,-1%,-52*,u,29µM*,-14%
Cc1cc(C)cc(NC(=O)N2CCNC(=O)C2CC(=O)Nc2cc(Cl)ccc2Cl)c1 (centres undefined),8%,6%,-57*,u,u,-2%
O=C1CCCc2oc3ccc(NS(=O)(=O)c4cccc5cccnc45)cc3c21,2%,-12%,26,u,23µM*,-17%
O=C(Nc1cccc2ccccc12)c1ccc([N+](=O)[O-])cc1,-3%,-10%,-15,-7%,u,-13%
COC(=O)c1ccc(C)c(-n2c(=O)n(Cc3ccccc3)c(=O)c3[nH]cnc32)c1,-12%,-3%,33,u,21µM*,-5%
OC(CN1CCN(c2ccccc2)CC1)c1c[nH]c2ccccc12 (centres undefined),0%,-30%,1,u,u,-17%
Cc1ccc(NC(=O)c2cc(S(=O)(=O)NCCC3=CCCCC3)ccc2F)cc1,-20%,-25%,-65*,u,u,-16%
Cc1ccc2c(c1)cc(C(=O)NCCc1ccccc1)n2C,-30%,x,x,x,x,x
SMILES,ALOX12 inh,HT1080 IDH1KD tx,IL1B secr inh,TDP1 cell CPT,TDP1 cell noCPT,HT1080NT lethal
COc1ccc(CN(C(=O)c2ccc(C#N)cc2)C(C)C2CC2)cc1 (centres undefined),-11%,x,x,x,x,x
COc1cc(C(=O)N[C@H](C(=O)NC2CCCCCC2)C(C)C)cc(OC)c1OC,-13%,-2%,25,-9%,-25%,2%
Cc1c(NC(=O)CC(C)C)cccc1-c1nc2cccnc2s1,-15%,x,x,u,u,x
O=C1C2CCCN2C(=O)N1CCCN1CCN(c2cccc(Br)c2)CC1 (centres undefined),4µM*,-2%,76,-22%,u,-5%
Cc1ccn2cc(-c3ccc4c(c3)NC(=O)CO4)nc2c1,-11%,2%,-13,0%,-24%,17%
Fc1ccc(-n2ncc3c(Nc4ccc(Oc5ccc(Cl)cc5)cc4)ncnc32)cc1,-16%,x,x,u,18µM*,x
COc1ccc(N(C(=O)c2ccc(S(=O)(=O)N3CCCCC3)cc2)C2C=CS(=O)(=O)C2)cc1 (centres undefined),41%,x,x,x,x,x
O=Cc1cc(Cl)c(OCc2ccc(C(=O)O)cc2)c(Cl)c1,-20%,x,x,x,x,x
CC(=O)Nc1cccc(Nc2nc3ccccc3n3c(C)nnc23)c1,-10%,x,x,2.6µM*,2.3µM*,x
COc1cccc(N/C(SCc2cccc([N+](=O)[O-])c2)=C(/C#N)C(N)=O)c1,-5%,16µM*,-102*,u,u,u
C[C@@H]1CN([C@H](C)CO)S(=O)(=O)c2ccc(C#Cc3ccccc3)cc2O[C@@H]1CN(C)C(=O)CN(C)C,8%,-13%,-29,16µM*,26µM*,-12%
COc1cccc(NC(=O)O[C@@H]2CC[C@]3(C)C(CC[C@@H](O)[C@H]3CC(=O)N3CC[C@H](NC(C)=O)C3)[C@]2(C)CO)c1 (some centres undefined),45%,x,x,x,x,x
COc1ccc(N2C(=O)CC(Sc3nnnn3-c3ccc(F)cc3)C2=O)cc1 (centres undefined),-1%,4.1µM*,-16,1.5µM*,2.9µM*,16µM*
O=C1C2C3c4ccccc4C(c4ccccc43)[C@@H]2C(=O)N1c1cccnc1 (some centres undefined),2%,7%,-5,u,23µM*,4%
Nc1ncnc2c1ncn2C=C=CCO,i,x,x,x,x,x
Cc1onc(-c2cnn(C)c2NCc2ccc(C#N)cc2)c1C(=O)NC1CCCCC1,2%[176 µM],x,x,x,x,x
Cc1ccc(-c2cnc(SCC(=O)Nc3ccc(Cl)cc3)o2)cc1C,-21%,x,x,x,x,x
COc1ccc(CNC(=O)CCc2ncc(-c3c(F)cccc3F)o2)cc1,0%,x,x,x,x,x
COc1ccc(-c2nnc(SCC(=O)Nc3nc4ccccc4s3)n2C)cc1,-4%,6%,-2,1%,-14%,11%
CN(C)CCC1c2ccc(Cl)cc2CCc2cccnc21 (centres undefined) (tested in a mixture with another compound),u,-13%,-75*,-6%,u,-17%
